Data published in the supplement of paper PMC11732987, “Enantioselective OTUD7B fragment discovery through chemoproteomics screening and high-throughput optimisation” (Communications Chemistry, 2025).
Values without a mark were called inactive.

Legend:
Experiment in all cases: log2 ratio of Biotin-Ahx-Ub-VS probe labelling (fragment/DMSO); higher = less target engagement (more negative = stronger competition), active = hit call of the paper (q ≤ 0.05, log2 ratio ≤ -1)
Conditions in all cases: compound concentration: 200 uM; treatment time: 3 h
[1] = target: T1, ALG13 (UniProt Q9NP73)
T1 sequence (whole entry): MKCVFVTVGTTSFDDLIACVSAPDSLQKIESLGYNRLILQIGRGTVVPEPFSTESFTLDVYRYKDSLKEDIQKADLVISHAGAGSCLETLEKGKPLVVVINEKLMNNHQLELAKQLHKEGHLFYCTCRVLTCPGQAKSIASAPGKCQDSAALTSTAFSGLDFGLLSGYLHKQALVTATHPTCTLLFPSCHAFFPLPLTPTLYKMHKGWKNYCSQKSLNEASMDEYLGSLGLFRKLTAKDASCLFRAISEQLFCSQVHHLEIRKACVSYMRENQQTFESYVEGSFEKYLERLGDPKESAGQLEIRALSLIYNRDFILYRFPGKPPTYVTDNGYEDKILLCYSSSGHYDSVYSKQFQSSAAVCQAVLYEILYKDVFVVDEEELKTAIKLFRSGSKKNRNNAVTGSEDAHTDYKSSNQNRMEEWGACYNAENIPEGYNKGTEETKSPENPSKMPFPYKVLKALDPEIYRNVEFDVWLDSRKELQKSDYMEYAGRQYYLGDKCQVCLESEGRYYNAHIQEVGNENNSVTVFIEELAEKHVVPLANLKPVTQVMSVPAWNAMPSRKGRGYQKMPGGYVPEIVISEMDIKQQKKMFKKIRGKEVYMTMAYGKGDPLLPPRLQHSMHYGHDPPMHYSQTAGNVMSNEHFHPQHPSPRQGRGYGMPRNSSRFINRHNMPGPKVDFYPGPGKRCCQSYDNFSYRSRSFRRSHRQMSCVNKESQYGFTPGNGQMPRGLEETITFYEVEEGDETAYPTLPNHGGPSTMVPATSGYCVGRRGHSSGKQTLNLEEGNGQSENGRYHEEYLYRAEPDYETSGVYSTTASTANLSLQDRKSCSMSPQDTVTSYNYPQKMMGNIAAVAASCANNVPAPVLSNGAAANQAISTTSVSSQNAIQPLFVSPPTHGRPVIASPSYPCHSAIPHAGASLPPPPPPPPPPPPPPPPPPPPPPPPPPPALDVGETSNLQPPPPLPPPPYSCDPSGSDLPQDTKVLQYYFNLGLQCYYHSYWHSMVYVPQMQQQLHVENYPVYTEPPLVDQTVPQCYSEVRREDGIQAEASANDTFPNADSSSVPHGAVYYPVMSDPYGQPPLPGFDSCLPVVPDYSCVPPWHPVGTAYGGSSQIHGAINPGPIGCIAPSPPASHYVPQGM
How it was run: (§1)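 Labelled DUBs were enriched with NeutrAvidin, digested with LysC and trypsin, and run by diaPASEF LC-MS/MS. The labelling used Biotin-Ahx-Ub-VS at 0.5 µM final for 1 h on HEK293T lysate (495 µg per sample) previously treated in triplicate with fragment at 200 µM or vehicle for 3 h. Values are average log2 fragment/vehicle ratios by unpaired t-test on global-median-normalised Spectronaut quantities of proteins with ≥2 unique peptides.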

[2] = target: ATXN3 (UniProt P54252)
ATXN3, sequence (P54252 whole entry): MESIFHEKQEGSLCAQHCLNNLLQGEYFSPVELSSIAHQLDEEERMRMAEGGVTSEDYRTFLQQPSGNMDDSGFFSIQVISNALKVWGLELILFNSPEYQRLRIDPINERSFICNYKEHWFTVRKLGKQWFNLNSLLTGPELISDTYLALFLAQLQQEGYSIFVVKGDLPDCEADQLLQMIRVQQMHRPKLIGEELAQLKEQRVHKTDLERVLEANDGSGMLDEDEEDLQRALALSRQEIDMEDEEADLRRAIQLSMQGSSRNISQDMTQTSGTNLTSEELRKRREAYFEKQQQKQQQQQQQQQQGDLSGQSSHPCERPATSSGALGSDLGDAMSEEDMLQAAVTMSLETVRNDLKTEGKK
How it was run: as §1

[3] = target: T2, BAP1 (UniProt Q92560)
T2 sequence (whole entry): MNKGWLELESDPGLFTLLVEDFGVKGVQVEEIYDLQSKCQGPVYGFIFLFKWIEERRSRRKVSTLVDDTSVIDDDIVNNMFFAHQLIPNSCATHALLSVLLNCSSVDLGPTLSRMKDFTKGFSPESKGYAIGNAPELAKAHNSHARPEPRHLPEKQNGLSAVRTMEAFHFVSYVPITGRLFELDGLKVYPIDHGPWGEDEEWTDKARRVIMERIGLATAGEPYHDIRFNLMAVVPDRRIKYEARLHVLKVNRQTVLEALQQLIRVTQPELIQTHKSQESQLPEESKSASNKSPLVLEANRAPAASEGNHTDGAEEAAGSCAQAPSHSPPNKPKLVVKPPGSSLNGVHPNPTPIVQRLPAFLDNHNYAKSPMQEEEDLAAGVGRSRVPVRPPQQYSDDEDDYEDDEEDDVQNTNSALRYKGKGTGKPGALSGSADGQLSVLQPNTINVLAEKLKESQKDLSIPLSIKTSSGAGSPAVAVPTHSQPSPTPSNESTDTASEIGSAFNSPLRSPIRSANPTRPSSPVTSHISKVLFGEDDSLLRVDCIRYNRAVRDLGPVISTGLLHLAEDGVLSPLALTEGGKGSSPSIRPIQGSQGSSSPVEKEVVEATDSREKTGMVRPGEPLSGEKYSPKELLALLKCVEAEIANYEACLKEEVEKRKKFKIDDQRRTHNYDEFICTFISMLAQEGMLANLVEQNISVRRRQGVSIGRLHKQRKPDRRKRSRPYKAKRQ
How it was run: as §1

[4] = target: EIF3F (UniProt O00303)
EIF3F, sequence (O00303 whole entry): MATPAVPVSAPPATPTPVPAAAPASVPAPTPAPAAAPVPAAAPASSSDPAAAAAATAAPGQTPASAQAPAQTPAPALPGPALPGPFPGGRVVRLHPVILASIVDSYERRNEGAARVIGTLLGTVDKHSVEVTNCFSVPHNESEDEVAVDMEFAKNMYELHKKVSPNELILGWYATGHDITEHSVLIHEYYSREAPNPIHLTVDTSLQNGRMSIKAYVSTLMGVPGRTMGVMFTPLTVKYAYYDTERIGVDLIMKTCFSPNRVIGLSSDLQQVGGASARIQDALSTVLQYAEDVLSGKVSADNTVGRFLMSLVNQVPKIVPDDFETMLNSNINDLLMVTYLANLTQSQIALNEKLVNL
How it was run: as §1

[5] = target: EIF3H (UniProt O15372)
EIF3H, sequence (O15372 whole entry): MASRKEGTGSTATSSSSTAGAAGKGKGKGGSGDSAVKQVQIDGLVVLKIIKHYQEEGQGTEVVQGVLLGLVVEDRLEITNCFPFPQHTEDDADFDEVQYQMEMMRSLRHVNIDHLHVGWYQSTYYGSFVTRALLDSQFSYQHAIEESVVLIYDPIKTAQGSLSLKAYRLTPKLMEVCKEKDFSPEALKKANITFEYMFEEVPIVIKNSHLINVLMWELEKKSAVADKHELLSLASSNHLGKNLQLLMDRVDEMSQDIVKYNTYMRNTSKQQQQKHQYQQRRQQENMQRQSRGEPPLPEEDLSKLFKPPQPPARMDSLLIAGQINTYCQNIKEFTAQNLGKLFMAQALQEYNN
How it was run: as §1

[6] = target: T3, FAM105A (UniProt Q9NUU6)
T3 sequence (whole entry): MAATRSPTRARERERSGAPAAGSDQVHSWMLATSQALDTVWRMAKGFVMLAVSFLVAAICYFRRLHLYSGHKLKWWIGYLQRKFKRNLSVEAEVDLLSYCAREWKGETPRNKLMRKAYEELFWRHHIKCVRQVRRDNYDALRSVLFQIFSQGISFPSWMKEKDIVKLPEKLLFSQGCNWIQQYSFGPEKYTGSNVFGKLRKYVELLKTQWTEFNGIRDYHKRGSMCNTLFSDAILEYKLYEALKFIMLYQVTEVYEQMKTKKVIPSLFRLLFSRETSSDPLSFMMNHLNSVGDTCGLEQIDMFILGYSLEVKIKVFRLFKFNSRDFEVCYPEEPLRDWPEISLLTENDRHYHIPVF
How it was run: as §1

[7] = target: OTUB1 (UniProt Q96FW1)
OTUB1, sequence (Q96FW1 whole entry): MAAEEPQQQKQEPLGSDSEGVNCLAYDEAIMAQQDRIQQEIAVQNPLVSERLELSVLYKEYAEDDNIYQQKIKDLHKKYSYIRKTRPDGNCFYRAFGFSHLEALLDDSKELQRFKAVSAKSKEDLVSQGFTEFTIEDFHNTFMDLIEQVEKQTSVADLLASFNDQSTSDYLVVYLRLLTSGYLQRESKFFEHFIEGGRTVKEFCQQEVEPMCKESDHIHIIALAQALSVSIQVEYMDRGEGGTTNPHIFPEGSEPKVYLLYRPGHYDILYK
How it was run: as §1

[8] = target: T4, OTUD4 (UniProt Q01804)
T4 sequence (whole entry): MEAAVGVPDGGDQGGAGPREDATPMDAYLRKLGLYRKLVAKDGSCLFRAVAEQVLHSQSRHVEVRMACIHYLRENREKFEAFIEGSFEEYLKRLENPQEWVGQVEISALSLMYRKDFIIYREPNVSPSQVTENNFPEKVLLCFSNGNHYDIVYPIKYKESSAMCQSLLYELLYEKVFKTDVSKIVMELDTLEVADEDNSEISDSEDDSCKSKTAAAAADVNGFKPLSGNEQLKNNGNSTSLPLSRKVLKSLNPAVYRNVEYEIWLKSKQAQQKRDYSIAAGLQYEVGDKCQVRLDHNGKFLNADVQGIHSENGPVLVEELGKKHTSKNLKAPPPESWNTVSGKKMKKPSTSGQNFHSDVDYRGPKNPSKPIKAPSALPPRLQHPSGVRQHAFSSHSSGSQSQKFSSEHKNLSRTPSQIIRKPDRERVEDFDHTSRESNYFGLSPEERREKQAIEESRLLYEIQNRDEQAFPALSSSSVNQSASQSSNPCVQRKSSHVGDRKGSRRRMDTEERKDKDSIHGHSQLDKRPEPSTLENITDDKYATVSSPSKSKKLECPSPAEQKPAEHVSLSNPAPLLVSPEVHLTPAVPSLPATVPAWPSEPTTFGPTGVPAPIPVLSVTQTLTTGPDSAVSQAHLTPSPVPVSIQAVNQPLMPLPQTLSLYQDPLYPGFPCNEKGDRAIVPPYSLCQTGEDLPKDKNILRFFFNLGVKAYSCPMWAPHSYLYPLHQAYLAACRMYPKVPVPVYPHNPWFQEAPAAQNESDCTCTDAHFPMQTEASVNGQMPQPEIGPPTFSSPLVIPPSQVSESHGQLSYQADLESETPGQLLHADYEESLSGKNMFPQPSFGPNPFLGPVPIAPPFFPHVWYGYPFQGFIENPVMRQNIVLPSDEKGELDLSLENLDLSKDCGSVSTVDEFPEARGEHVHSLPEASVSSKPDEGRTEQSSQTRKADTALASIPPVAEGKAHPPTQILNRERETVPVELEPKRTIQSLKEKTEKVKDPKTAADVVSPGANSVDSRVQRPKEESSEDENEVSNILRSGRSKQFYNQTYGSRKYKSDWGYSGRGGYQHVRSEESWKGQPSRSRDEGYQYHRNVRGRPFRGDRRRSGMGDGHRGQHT
How it was run: as §1

[9] = target: T5, OTUD5 (UniProt Q96G74)
T5 sequence (whole entry): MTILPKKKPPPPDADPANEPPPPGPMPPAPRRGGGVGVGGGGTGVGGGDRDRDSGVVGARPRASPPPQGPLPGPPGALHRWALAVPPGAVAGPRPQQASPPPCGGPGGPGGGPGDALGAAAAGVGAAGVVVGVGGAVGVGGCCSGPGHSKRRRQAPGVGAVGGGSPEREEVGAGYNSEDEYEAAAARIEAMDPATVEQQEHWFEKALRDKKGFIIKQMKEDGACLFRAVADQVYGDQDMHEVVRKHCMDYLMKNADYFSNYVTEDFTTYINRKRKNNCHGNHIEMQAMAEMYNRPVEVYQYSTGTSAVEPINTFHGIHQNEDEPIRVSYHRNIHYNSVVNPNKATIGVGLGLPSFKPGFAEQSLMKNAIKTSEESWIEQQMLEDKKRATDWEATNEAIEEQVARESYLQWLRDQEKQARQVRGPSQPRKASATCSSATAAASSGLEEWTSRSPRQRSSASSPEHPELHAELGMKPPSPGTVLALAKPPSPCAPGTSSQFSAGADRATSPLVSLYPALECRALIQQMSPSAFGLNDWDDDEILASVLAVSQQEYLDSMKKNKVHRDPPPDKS
How it was run: as §1

SMILES	log2 ratio of Biotin-Ahx-Ub-VS probe labelling [1]	log2 ratio of Biotin-Ahx-Ub-VS probe labelling [2]	log2 ratio of Biotin-Ahx-Ub-VS probe labelling [3]	log2 ratio of Biotin-Ahx-Ub-VS probe labelling [4]	log2 ratio of Biotin-Ahx-Ub-VS probe labelling [5]	log2 ratio of Biotin-Ahx-Ub-VS probe labelling [6]	log2 ratio of Biotin-Ahx-Ub-VS probe labelling [7]	log2 ratio of Biotin-Ahx-Ub-VS probe labelling [8]	log2 ratio of Biotin-Ahx-Ub-VS probe labelling [9]
CC(C)n1nccc1NC(=O)CCl	-0.568	-0.233	-4.23 (active)	-0.0764	0.237	0.00922	-0.27	-0.438	-0.522
O=C(CCl)N1CCc2ccccc2C(O)C1 (stereo unspecified)	0.0799	-0.585	-0.705	-0.125	-0.359	-0.413	0.0821	-0.69	-1.31 (active)
CC1Cc2ccccc2N1C(=O)CCl (stereo unspecified)	-0.0487	-0.989	-0.55	-0.355	0.0594	-0.0636	-0.626	-0.544	-0.957
COCC[C@@H](NC(=O)CCl)c1ccccc1	-0.555	-0.208	-1.89 (active)	-0.137	-0.017	0.268	-0.131	-0.138	-0.197
CC(=O)C1CCCCN1C(=O)CCl (stereo unspecified)	0.0431	0.025	-0.0781	-0.0667	0.304	0.264	0.0807	0.0774	-0.219
COc1ccc(Cl)cc1NC(=O)CCl	0.166	-0.592	-1.61 (active)	-0.594	0.0551	-0.287	-0.497	-0.484	-0.638
O=C(CCl)NCCc1cccc2ccccc12	-0.35	0.214	-1.22 (active)	0.273	0.236	0.159	0.162	0.0626	0.0474
O=C(CCl)Nc1cc2c(cc1Cl)OCCO2	-0.314	0.00781	-3.65 (active)	-0.138	0.0273	0.123	0.157	-0.327	-0.173
O=C(CCl)Nc1ccc(F)cc1F	0.182	-0.351	-2.82 (active)	-0.155	0.108	0.102	-0.293	-0.268	-0.5
Cc1cc(C2CCCN2C(=O)CCl)nn1C.Cl (stereo unspecified)	0.0249	-0.374	-0.0558	-0.11	-0.0784	0.201	-0.0124	-0.0857	-0.157
Cc1ncc2c(n1)CCN(C(=O)CCl)C2	-0.466	-0.614	-0.39	-0.159	0.129	0.443	-0.578	-0.0123	-0.606
Cc1cc(CC(C)NC(=O)CCl)n[nH]1 (stereo unspecified)	0.0722	-0.115	-0.509	-0.138	-0.131	0.19	0.11	-0.115	-0.0107
O=C(CCl)NC1CCOc2ccccc21 (stereo unspecified)	-0.044	-0.806	-2.55 (active)	-0.349	0.199	0.29	-0.321	-2.03 (active)	-0.73
C[C@H]1CN(C(=O)CCl)CCN1C(=O)c1cnn(C)c1.Cl	0.134	-0.631	-0.356	0.132	0.0411	0.375	-0.204	-0.236	-0.326
